Results filed as inconclusive are left out. Active and inactive are the calls of the source. Calls follow the shape of the dose curve; as a rule, active = well fitted cell-killing curve with a large enough effect; inconclusive = small, poorly fitted or top-dose-only effect, or effect the other way; inactive = no such curve, though single readings can be large or run the other way.
Experiment: Quantitative High-Throughput drug screen in 47 multiple myeloma cell lines against the NCATS MIPE library collection: KMS12BM_JCRB cell viability assay (AID 1918971); also: nearly all actives have a fitted effect of over 35% in size
Conditions: KMS12BM myeloma viability, CellTiter-Glo ATP, 48 h; series mostly up to 45.8 µM; viability, % of DMSO: at the top concentration
How it was run: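 Myeloma cell lines, 500 cells per well, exposed to MIPE 4.0 library compounds for 48 h at 37C, 5% CO2. Viability from ATP by CellTiter-Glo luminescence; normalised to DMSO (100%) and media-only (0%) wells.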
Potency is read from the fitted curve at half-maximal effect.

Structure (SMILES) | viability, % of DMSO | Potency
CO[C@@H]1C(N(C)C(=O)c2ccccc2)C[C@H]2O[C@]1(C)n1c3ccccc3c3c4c(c5c6ccccc6n2c5c31)C(=O)NC4=O (stereo not given in full) | 97.4% (inactive) | 
CN(C)c1nc(Cc2ccc(NC(=O)c3ccc(C(F)(F)F)cc3)cc2)nc(N(C)C)c1CC(=O)O | 113% (inactive) | 
CN[C@@H]1CN(c2ccc3c(=O)c(C(=O)O)cn(-c4nccs4)c3n2)C[C@@H]1OC |  | 0.645 µM (active)
CC(C)C[C@@H](C(=O)N[C@H](C(=O)OC1CCCC1)c1ccccc1)[C@H](O)C(=O)NO |  | 18.7 µM (active)
COc1c(C)cnc(Cn2cnc3c(Cl)nc(N)nc32)c1C |  | 0.187 µM (active)
C[C@H]1COC2=C1C(=O)C(=O)c1c2ccc2c1CCCC2(C)C |  | 18.7 µM (active)
OC[C@H]1O[C@@H](O[C@H]2[C@@H](O)[C@@](O)(CO)O[C@@H]2CO)[C@H](O)[C@@H](O)[C@@H]1O | 114% (inactive) | 
CC(=O)NCCC(=O)N[C@@H](CCC(N)=O)C(=O)N[C@@H](CO)C(=O)N[C@@H](CCC(N)=O)C(=O)N[C@@H](CCC(N)=O)C(=O)N[C@H](C(=O)N[C@@H](Cc1ccccc1)C(=O)N[C@]1(C)CCCCCCC=CCCC[C@@](C)(C(=O)N[C@@H](CCC(N)=O)C(=O)N[C@@H](CC(N)=O)C(N)=O)NC(=O)[C@H](CC(C)C)NC(=O)[C@H](CC(C)C)NC(=O)[C@@H](CCCNC(=N)N)NC(=O)[C@H](Cc2c[nH]c3ccccc23)NC(=O)[C@H](CC(C)C)NC(=O)[C@H](CC(N)=O)NC1=O)[C@H](C)O |  | 9.35 µM (active)
CC(C)C[C@H](NC(=O)c1cc2ccccc2s1)C(=O)N1CCN(C(=O)[C@H](CO)NS(=O)(=O)c2ccc(Cl)cc2Cl)CC1 |  | 18.7 µM (active)
C[C@@H]1[C@H](O)[C@@H](C)C=CC=CC=CC=CC=CC=CC=C[C@H](O[C@@H]2O[C@H](C)[C@H](O)[C@H](N)[C@@H]2O)C[C@@H]2O[C@](O)(C[C@@H](O)C[C@@H](O)[C@H](O)CC[C@@H](O)C[C@@H](O)CC(=O)O[C@H]1C)C[C@H](O)[C@@H]2C(=O)O |  | 2.09 µM (active)

Source: PubChem BioAssay (NCATS)
